Compound activity (PubChem)
SARS PLP yeast = inhibitors of SARS-CoV papain-like protease in yeast | S. cerevisiae expressing SARS-CoV PLpro, growth rescue | Potency, µM (highest dose often 32.9 µM), most hits filed as activators | hit rate 0.19% among 330,000; note: nearly all actives have a fitted effect of over 55% in size
NS1 inh = inhibitors of influenza NS1 protein function | Potency, µM (top dose mostly 46.1 µM) | hit rate 0.4% among 270,000 | AID 2326; note: actives are rising curves; nearly all actives have a fitted effect of over 50% in size
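Growth recovery, yeast-based: influenza A NS1 expressed in S. cerevisiae causes slow growth, and suppressors are detected by OD600. The parent strain without NS1 is used as positive control.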
Pf growth 96h = inhibits malaria parasite growth, 96 h | P. falciparum luciferase reporter growth, 96 h | Potency, µM (titrated, usually from 28.7 µM), most hits filed as inhibitors | hit rate 6.9% among 320,000; active = well fitted inhibition curve with a large enough effect; inconclusive = small, poorly fitted or top-dose-only effect, or another doubt; inactive = no such curve, though single readings can be large or run the other way
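Cell-based qHTS: luciferase-tagged P. falciparum in erythrocytes (2% hematocrit, 0.05% parasitemia final) incubated with compounds for 96 hours, 37 C, 5% CO2; luciferase detection reagent then added and luminescence measured.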
Pf growth 48h = inhibits P. falciparum growth in the first generation, 48 h. P. falciparum luciferase growth in erythrocytes, 48 h. Potency, µM (doses to about 28.7 µM), actives largely listed as inhibitors. hit rate 5.9% among 310,000. AID 504832; active = well fitted inhibition curve with a large enough effect; inconclusive = small, poorly fitted or top-dose-only effect, or another doubt; inactive = no such curve, though single readings can be large or run the other way
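Here the parasites carry a stable luciferase gene and grow inside erythrocytes in Albumax-based RPMI medium with compound for one erythrocytic cycle. Activity is scored as loss of luminescent signal.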
Hits are given with their value; - = inactive; ? = inconclusive; . = not tested or not shown; ! = not confirmed by another sample; [ ] = another dose, or the depositor's remark. In the library only some 10% were active in any assay of this set; here they are far more common. Unless noted, calls come from the whole dose curve.

SMILES	SARS PLP yeast	NS1 inh	Pf growth 96h	Pf growth 48h
Cc1cccc(C)c1NC(=O)c1ccc([N+](=O)[O-])s1	-	-	-	?
CCN1C(=C(C#N)C#N)C=Cc2cc(C)ccc21	-	.	?	-
Cc1[nH]c2ccccc2c1/C=N/O	-	-	-	-
COc1ccccc1C1=NC(c2ccccc2)CN1c1ccccc1 (configuration not stated)	-	-	-	-[0.00184 µM]
Cc1ccc(C2(c3noc(CN4C[C@@H](C)O[C@@H](C)C4)n3)CCCC2)cc1	-	-	12µM	12µM
Cc1cc(NC(=O)c2ccc(Cl)cc2Cl)no1	-	-	3.7µM	-
CC(=O)N1CCCN(Cc2nc(C3(c4ccc(C)cc4)CCCC3)no2)CC1	-	-	-	-
Cc1cccc(C)c1N(Cc1ccccc1F)S(C)(=O)=O	-	-	-	-[5.75 µM]
CC1CCc2sc(C(=O)NC3CCN(Cc4ccccc4)CC3)cc2C1 (configuration not stated)	-	.	6.6µM	8.3µM
O=C(COc1ccccc1)N1CCN(CC(O)COc2ccccc2)CC1 (configuration not stated)	-	-	15µM	-
COC(=O)[C@H](Cc1ccccc1)N(Cc1ccccc1)S(=O)(=O)N(Cc1ccccc1)[C@@H](Cc1ccccc1)C(=O)OC	-	.	.	.
CCc1nc2sc3c(c2c(=O)n1CCO)CCC3	-	-	-	-
COc1ccc(C(C(=O)Nc2ccc(C(C)C)cc2)N(Cc2ccco2)C(=O)CC2NC(=O)NC2=O)cc1 (configuration not stated)	-	.	?	1.5µM
CCOc1ccc(C(C(=O)NCC2CCCO2)N(C(=O)c2snc(C(N)=O)c2N)c2ccc3c(c2)OCCO3)cc1 (configuration not stated)	-	-	?	?
N#Cc1c(N2C(=O)Nc3ccccc3N2O)sc2c1CCCC2	-	.	-	-
Cc1nn(-c2ccccc2)c(C)c1/C=N/NC(=O)c1cc(-c2ccccc2)n[nH]1	-	-	9.3µM	15µM
COc1ccc(NS(=O)(=O)c2cc(NC(=O)C3CCCO3)ccc2N2CCCCC2)cc1 (configuration not stated)	-	.	?	5.2µM
Cc1ccc(C)c(NC(=O)CCC(=O)OC(C(=O)c2ccccc2)c2ccccc2)c1 (configuration not stated)	-	-	?	-
COc1ccc(OC)c2[nH]c(=O)c(CCNC(=O)c3ccc(S(=O)(=O)N4CCCC4)cc3)cc12	-	-	-	?
CC(C)C(CCNC1CCN(C)CC1)c1ccc(Cl)cc1 (configuration not stated)	-	-	?	-[0.00184 µM]
COCCNC(=O)CN(Cc1ccccc1)S(=O)(=O)c1ccc2nc(C)sc2c1	-	-	-	-
COc1ccc(N2CCN(C(=O)COc3ccc4ccccc4c3)CC2)cc1	-	-	9.3µM	-
CN(Cc1ccccc1)C(=O)c1ccccc1N(C)S(=O)(=O)c1ccccc1	-	.	?	-
Cc1ccc(S(=O)(=O)N2c3cc(C)ccc3OCC2C(C)(C)C)cc1 (configuration not stated)	-	-	?	13µM
O=C(O)CN1C(=O)c2ccc(Oc3ccc4c(c3)C(=O)N(CC(=O)O)C4=O)cc2C1=O	-	-	-	2.1µM
SMILES	SARS PLP yeast	NS1 inh	Pf growth 96h	Pf growth 48h
Cc1cc(NC(=O)C(C)SCC(=O)OCc2c(Cl)cccc2Cl)no1 (configuration not stated)	-	-	?	-
Cn1c(NNC(=O)C2CCCCC2)cc(=O)n(C)c1=O	-	.	-	-
Cc1cc(N)c2ccccc2[n+]1CCCCCCCCCCCCCC[n+]1c(C)cc(N)c2ccccc21	.	-	.	.
Cc1ccc(C(=O)/C=C/c2ccc3ncccc3c2)cc1	-	-	-	-
COc1ccc(-n2c(CN3CCN(Cc4ccccc4)CC3)nc3ccc([N+](=O)[O-])cc3c2=O)c(OC)c1	-	-	?	?
CCN1C(=O)C(=O)c2cc(C)ccc21	11µM	.	.	.
COc1cc(/C=C2/C(=O)N(C)C(=S)N2C)ccc1OCc1cccc(F)c1	-	-	3.3µM	-
COc1ccc(NC(=O)CN(C)C(=O)c2cc3c(s2)CCC(C)C3)cc1 (configuration not stated)	-	-	-	-
C=CC[n+]1c(/C=C2\C=Cc3cc(C)ccc3N2CC)ccc2ccccc21	-	.	?	13µM
Cc1ccc(-c2cc(C(=O)O)c3ccccc3n2)s1	-	-	-	-
FC(F)Sc1nc(-c2ccccc2)c(-c2ccccc2)n1C(F)F	-	-	3.3µM	-
O=C(NCc1ccccc1)c1noc2c1CCCCC2	-	-	9.3µM	-
O=C(COc1ccc(Br)cc1)N1CCN(c2ccccc2)CC1	-	-	4.7µM	.
CCN1CCN(Cc2nc3ccc([N+](=O)[O-])cc3c(=O)n2-c2ccccc2F)CC1	-	-	-	-
CCC(=O)Nc1cc(C(=O)OC(C(=O)c2ccc(C)c(C)c2)c2ccccc2)ccc1C (configuration not stated)	-	-	1.7µM	12µM
CN1C2C=C3C(C#N)=C(N)C(C#N)(C#N)C(c4ccc(Br)cc4)C3C1CC2 (configuration not stated)	-	-	8.3µM	9.3µM
O=C(OCC(=O)N1CCN(c2ccccc2)CC1)c1ccc(Cl)nc1	-	.	-	-
CCc1nn(CC(=O)NCCCN2CCN(CC)CC2)c(=O)c2cc3occc3n12	-	-	?	-
CCC(CC)C(=O)NCCc1cc2ccc(C)cc2[nH]c1=O	-	-	-	-
C=CCSc1nnc(-c2cnn(-c3ccccc3)c2-n2cccc2)n1C	-	-	?	.
COc1cc(-c2nc(CN3CCN(CC(C)C)C(=O)[C@@H]3C)c(C)o2)ccc1F	-	-	-	9.3µM
O=C(CSc1nc2ccccc2c2c1CCCC2)N1CCOCC1	-	-	9.3µM	-
NCCCC[C@@H](C(=O)NCCCCCCCCCCC(=O)N1CCNCC1)n1cc(CCCC(=O)O)nn1	-	.	-	-
COc1ccccc1NC(=O)c1sc2ncn(Cc3cccc4ccccc34)c(=O)c2c1C	-	-	9.3µM	-
CNc1cccc2c1C(=O)c1ccccc1C2=O	-	-	2.9µM	-
SMILES	SARS PLP yeast	NS1 inh	Pf growth 96h	Pf growth 48h
Cc1ccc2nc(SCC(=O)c3c[nH]c4ccccc34)[nH]c2c1	-	-	?	2.9µM
CCN(CC)C(=O)N[C@@H]1C[C@@H]2c3cccc4[nH]cc(c34)C[C@H]2N(C)C1	.	?	-	?
COc1cc(NC(=O)c2noc3c2CCC3)c(OC)cc1Cl	-	-	-	2.6µM
CCN(CC)c1ccc(N=Cc2c(C)[nH]c3ccccc23)cc1	-	-	4.7µM	1.9µM
CN1CCCN(CC(O)COCc2cccs2)CC1 (configuration not stated)	-	-	-	-
CN(C)S(=O)(=O)c1ccccc1C#N	-	-	-	-
CCCN1C[C@H](CSC)C[C@@H]2c3cccc4[nH]cc(c34)C[C@H]21	-	-	10µM	?
Cc1ccc(-c2nc(CN(C)C)cc(CN(C)C)c2O)cc1	-	-	?	6.6µM
O=C(Nc1ccccc1C(=O)N1CCOCC1)c1noc2c1CCCC2	-	-	.	-
COc1cccc(-n2c(CN3CCN(Cc4ccccc4)CC3)nc3ccc([N+](=O)[O-])cc3c2=O)c1	-	-	-	12µM
COc1ccc(NS(=O)(=O)c2cc(NC(=O)CCNC(C)=O)ccc2N2CCCCC2)cc1	-	.	?	9.3µM
